Measured values reported in the supplement of paper PMC6555819.

Legend:
Experiment in all cases: PBM binding z-score (relative to random genomic background probes); higher = stronger binding; sequences stand for … in GC…GCGATTGACAGCGTAGAATGAAGG
[1] = test system: RARb homodimer (NR concentration 270 nM)
In short: (§1)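 Probes were double-stranded and carried 34-nt variable regions with direct-repeat seeds, single-nucleotide variants, half-site ablations and random human genomic background sequences, printed on custom Agilent 4×180K protein-binding microarrays. Arrays were incubated 1 h with ligand-free nuclear receptor dimers in PBS pH 7.4, 2% milk, 0.02% Triton X-100, 1 mM DTT, 0.2 mg/mL BSA and 0.4 mg/ml salmon testes DNA. Antibodies against each partner (one per run) detected binding, and scanned fluorescence was regression-normalized. Binding z-scores use the random background probes as reference.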

[2] = test system: RARg:RXRa (NR concentration 270 nM, RXRa partner concentration 90 nM)
In short: as §1

[3] = test system: RARg homodimer (NR concentration 270 nM)
In short: as §1

[4] = test system: RXRa DBDmut IVT, anti-RXR (DBD mutation: RXRa K156A/R161A, NR concentration 90 nM)
In short: as §1

[5] = test system: RXRa homodimer (NR concentration 180 nM)
In short: as §1

[6] = test system: THRa:RXRa (NR concentration 90 nM, RXRa partner concentration 90 nM)
In short: as §1

[7] = test system: THRa homodimer (NR concentration 90 nM)
In short: as §1

[8] = test system: VDR homodimer (NR concentration 270 nM)
In short: as §1

Sequence	PBM binding z-score [1]	PBM binding z-score [2]	PBM binding z-score [3]	PBM binding z-score [4]	PBM binding z-score [5]	PBM binding z-score [6]	PBM binding z-score [7]	PBM binding z-score [8]
CCAGACAGGTGAGACGGTAACTCAGCCTCGATTA	0.4	-0.0368	0.0246	0.0275	-0.179	-0.0755	0.114	0.029
TCTTGTAGATCAGCGGGTTAAGAAAGCTGGCCAA	0.0505	-0.0561	-0.559	0.982	0.349	0.0519	-0.241	-0.169
TAGCCTAGGTCATGGGCCAGCATACCACGCGAAC	2.95	4.29	4.36	-0.00159	3.28	3.04	0.897	0.227
CCGACTGGGGCATGGTTACCATAACGCACAGCCA	-0.189	-0.0426	0.399	-0.99	-0.131	-0.641	-0.739	-0.781
CCTTACGGGTCACTGACAGGTTATACCATTTGGA	3.56	5.73	4.84	1.64	5.54	2.85	0.447	1.41
TCAGACAGGTGAAGATAACTCAGGTACGCAGTCG	0.661	0.712	0.748	1.15	1.13	0.737	0.4	0.623
TCTCGGAGGACACGAATGGTCAGAGCTCGACATC	0.664	0.332	1.29	0.733	0.156	1.01	0.00528	-0.606
TCGAGTAGGTTAGTGGGGGCATTCAGCCAACATA	1.75	1.55	1.14	1.36	1.34	2.29	1.16	3.31
CGTTAAAGTTCAAGGTAACGTAACAGAAAGCAGC	3.54	4.91	5.74	4.35	3.98	2.78	1.23	3.34
TCTTCTAGATCAACAGGAGGTTAAGAAAGATCGA	0.617	0.984	0.501	0.855	1.01	0.77	-0.076	-0.175
TCTATTATTTGATTAGGGCAACCGAAACAGCGGA	0.742	0.671	0.596	1.27	0.751	0.898	1.07	1.47
CTACCAAGGTGAACAAGGTCGTTAATTACTATTC	2.04	1.86	1.55	1.48	1.91	3.19	1.99	2.64
ACTCTTAGTTGAGACGAGGGCAACCGATAGGTTG	1.14	0.56	0.695	0.403	0.46	2.59	0.356	0.844
GCAGACAGGTGAAACCCAGGTAACTCAGGGTGGC	0.254	0.543	0.3	-0.915	0.749	2.18	0.116	-0.563
CGGCAAAGTTCAACTAAGGTAACGTAAAGCACGC	4	5.78	6.69	4.36	5.14	5.16	1.33	3.51
TAGCCTAGGTCATTGGGGCAGTATAGTACGCATC	3.31	3.93	4.23	1.67	2.99	2.96	1.28	1.8
TCTGCTCGGTCAGTTGGTCAGCTAACGAGCTGCC	1.35	0.987	1.71	-0.175	-0.299	-0.381	-0.999	-0.918

Sequence	PBM binding z-score [1]	PBM binding z-score [2]	PBM binding z-score [3]	PBM binding z-score [4]	PBM binding z-score [5]	PBM binding z-score [6]	PBM binding z-score [7]	PBM binding z-score [8]
AGTCTAAGTTCATCTAGGTAACGTAAGATATGCT	2.48	3.58	4.02	4.94	2.6	2.9	0.767	5.9
AATACAGGGTCACTATGCCAGAGTAGGTACGAAT	2.83	4.76	4.14	2.94	5.15	3.31	1.27	2.48
CGAACGAGGGCATGAGTTGATACCAAATGCCGAT	1.11	1.48	1.6	2.37	0.992	1.37	-0.127	1.57
CGTCCAAGGTCAAGGTCGGTGAAAGAGACTCGAA	4.27	6.3	6.78	3.67	5.99	4.11	2.88	2.44
CAAACTAGGGCAAGGTCAAAGTCGGTTTGTGCCA	4.09	4.67	4.49	2.41	4.63	3.75	2.34	3.52
AGAATGAGGTTACCAAAGACCAGGGAAACGCTTG	0.685	2.01	1.51	1.02	2.79	2.87	0.659	0.4
ATAATGAGGTTATACGTAGATCAGGGAAGAAAGT	1.21	2.19	1.72	2.1	2.56	2.46	0.968	1.16
CCTAGCAGGCCAGGGTCACTCATGCATTTCGCTT	2.68	2.82	1.97	0.745	2.96	2.79	1.04	1.31
CGTCCAAGCTCAGAGAGGTCAGTGAATGCCGAGT	3.56	2.72	2.99	0.551	2.36	2.19	0.794	2.2
CGTCAAAGTTCCAGGTAACGTAACAGAAAGCAGC	-0.0356	0.18	0.454	0.141	0.0249	0.992	0.691	0.0156
AGTCAAAGATCACTAGGTAACGTAAGATTCAGCT	-0.307	0.422	0.489	-0.0538	0.356	0.378	-0.116	-0.051
CCTACTGGGCCACGGTCATTGATCAGTCAAAGCA	1.5	0.43	0.896	-1.25	-0.391	0.204	-0.144	-0.135
TCATATAGGAAAACAGGTGAAAGTCCGTAAGTTA	0.455	0.219	0.0668	1.81	1.17	0.338	0.187	0.639
CAAACTAGGTTAAGGTCAAAGTCGGTTTGTGCCA	4.49	5.11	4.99	2.74	5.29	4.54	5.29	4.48
ACTTACGGGTCAACCAGGTTATAGCACGCGTATA	3.43	5.74	5.08	2.31	6.13	3.79	0.987	2.74
CGTCAAAGTTCAACTAAGGCAACGTAAAGCACGC	4.17	5.79	6.64	4.64	5.05	4.74	0.241	3.68
CGAACGAGGGCCTGAGTTGATAGCAAATGCCGAT	-0.782	-0.386	-0.326	0.337	-0.236	-0.563	-0.666	-0.394
